This note sets out measurements from PubChem BioAssay (NCI).

A short description of the test: NCI Yeast Anticancer Drug Screen. Data for the mec2-1 strain (AID 157). Conditions: S. cerevisiae mec2-1 strain, stronger effect = higher value. As for the experimental part: Growth inhibition of yeast strains with defined genetic alterations is measured as a screen for potential anti-cancer activity. Selected strains with alterations in DNA damage repair or cell cycle control were exposed to compounds and growth inhibition was measured relative to vehicle treated controls. The strain used in this assay is mec2-1

The mark [1] stands for this setting: at 5.0 µM (retest, dose inferred, filed as 0.5).
Setting [2] is: at 50.0 µM (retest, dose inferred, filed as 5.0).

Molecules are shown by their SMILES. The panel holds about 79,000 compounds, 15% with a hit somewhere; the sample as a whole holds those more often. Unmarked numbers belong to inactive results. Active and inactive are the calls of the source. Rule as the data show it: active = growth inhibition above about 70%; inactive = the rest.

Take `CCOC(=O)Nc1ccc2c(c1)Cc1ccccc1-2`: the growth inhibition (at 1.2 µM) was -4%; the growth inhibition (at 3.7 µM) was -4%; the growth inhibition under setting [1] was 1%; the growth inhibition (at 11.0 µM) was -6%; the growth inhibition (at 33.0 µM) was -5%; the growth inhibition under setting [2] is 12%. The growth inhibition runs as follows: (at 50.0 µM) -5.5%; (at 100.0 µM) -2%.

For `O=C1NC(c2c(Cl)cccc2Cl)Nc2ccccc21` (stereo not given), the growth inhibition reads like this: (at 1.2 µM) -1%; (at 3.7 µM) -9%; under setting [1], 92% (active); (at 11.0 µM) -9%; (at 33.0 µM) 63%; under setting [2], 100% (active). The growth inhibition was 83.7% (active) (at 50.0 µM) and 94% (active) (at 100.0 µM).

For the compound `COC(=O)/C=C1/OC(c2ccc(Br)cc2)=C(Br)C1=O`, the growth inhibition was 9% (at 1.2 µM); -1% (at 3.7 µM); 18% under setting [1]; -5% (at 11.0 µM); 8% (at 33.0 µM); 85% (active) under setting [2]. The growth inhibition is 18.8% (at 50.0 µM) and 71% (active) (at 100.0 µM).

`Cc1nc2c(ncn2CCO)c(=O)[nH]1`: the growth inhibition (at 1.2 µM) is 15%; the growth inhibition (at 3.7 µM) is -2%; the growth inhibition under setting [1] was 13%; the growth inhibition (at 11.0 µM) was -3%; the growth inhibition (at 33.0 µM) was -3%; the growth inhibition under setting [2] was 47%. Moreover, the growth inhibition reads like this: (at 50.0 µM) -20.6%; (at 100.0 µM) -13%.

Regarding `CCOC(=O)C1=C(C)NC(C)=C(C(=O)OCC)C1c1ccc(C)cc1`, the growth inhibition is 27% (at 1.2 µM); -6% (at 3.7 µM); -24% under setting [1]; 39% (at 11.0 µM); 97% (active) (at 33.0 µM); 7% under setting [2]. In addition, the growth inhibition by setting is: (at 50.0 µM) 91.5% (active); (at 100.0 µM) 95% (active).
